Experimental data: PubChem BioAssay
The source made the active and inactive calls. Unless noted, the rule behind the calls is not given here.

How the values were obtained:
[1] = resazurin metabolic signal in HepG2 cells – cell-based, resazurin fluorescence, 24 h, PK04 Diversity Set, profiling panel (AID 1172); conditions: HepG2 viability, higher = more signal
[2] = budding yeast growth changes without added modifier – OD600, strain BY4716, 24 h, basal condition, primary screen (AID 1173); conditions: S. cerevisiae BY4716 growth, OD600, 24 h; higher = more signal, called active from +8 up or from −8 down
[3] = viability profiling in MM1S myeloma cells – cell-based, resazurin fluorescence, basal, 24 h, PK04 Diversity Set, profiling panel (AID 1174); conditions: higher = more signal, called active from +8 up or from −8 down;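 note: MM1S multiple myeloma cell line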
[4] = molecular target: Dihydroorotate dehydrogenase (quinone), mitochondrial (Plasmodium falciparum (isolate 3D7)) (UniProt Q08210); test: inhibition of P. falciparum DHODH – biochemical, C-terminal His tag, absorbance 600 nm, primary screen (AID 1175); conditions: PfDHODH enzyme, DCIP absorbance 600 nm; higher = more signal, called active from +8 up or from −8 down;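 note: recombinant parasite enzyme with a five histidine tag at its C terminus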
[5] = inhibition of PAO1 biofilm formation – strain PAO1, LB-PBS medium, absorbance 600 nm, primary screen (AID 1176); conditions: P. aeruginosa PAO1 growth/biofilm, A600, 12 h; higher = more signal
[6] = growth modulation of vineyard yeast isolate – strain RM11-1a, OD600, basal, 24 h, primary screen (AID 1177);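 note: cultures grown under basal conditions with no added stressor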; conditions: S. cerevisiae RM11-1a growth, OD600, 24 h; higher = more signal, called active from +8 up or from −8 down
[7] = growth of efflux-deficient E. coli DRC39 – strain DRC39, OD650, 24 h, E. coli filamentation inducers, primary screen (AID 1178);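 note: growth measured as culture turbidity by optical density at 650 nm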; conditions: E. coli DRC39 acrAB, higher = more signal, called active from +8 up or from −8 down
[8] = growth of efflux-deficient E. coli DRC39 – strain DRC39, OD650, 48 h, E. coli filamentation inducers, primary screen (AID 1179);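 note: screen aims at cell division blockers that make cells filament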; conditions: E. coli DRC39 delta-acrAB growth, higher = more signal, called active from +8 up or from −8 down
[9] = viability profiling in RPMI8226 myeloma cells – cell-based, resazurin fluorescence, basal, 24 h, PK04 Diversity Set, profiling panel (AID 1180); conditions: higher = more signal;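 note: RPMI8826 multiple myeloma cell line at 5000 cells per well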
[10] = molecular target: E3 ubiquitin-protein ligase XIAP (Homo sapiens) (UniProt P98170); test: small molecules binding XIAP protein – biophysical, small-molecule microarray, fluorescence 635 nm, primary screen (AID 1181); conditions: higher = more signal;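 note: score merges 667 nm emission and signal to noise over triplicate slides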
[11] = tested on: XIP peptide (Xip251-270) binding; test: XIP fragment 251-270 binding compounds – biochemical, small-molecule microarray, fluorescence 635/667 nm, 0.1 µg/mL protein, primary screen (AID 1182); conditions: fluorescent protein binding, 635 nm, higher = more signal, called active from +8 up or from −8 down
XIP peptide (Xip251-270) = test: compounds binding XIP fragment 251-270 – biochemical, small-molecule microarray, fluorescence 635/667 nm, 0.5 µg/mL protein, primary screen (AID 1183); conditions: fluorescence 635 nm, higher = more signal
[12] = blood-stage malaria parasite viability loss – strain 3D7, DAPI fluorescence, 100 nL, primary screen (AID 1184);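 note: parasites grown inside human red blood cells in medium with human serum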; conditions: P. falciparum 3D7 growth, 3 d, higher = more signal
[13] = molecular target: Homeobox protein Hox-A13 (Mus musculus) (UniProt Q62424); test: disruptors of Hoxa13 oligonucleotide interaction – biochemical, fluorescence polarization, labeled oligonucleotide, primary screen (AID 1185); conditions: Hoxa13:DNA binding, 15 min, higher = more signal, called active from +8 up or from −8 down
[14] = blockers of DNA damage checkpoint Chk1 activation – imaging, HeLa, hydroxyurea, phospho-Chk1 antibody, percent positive cells, primary screen (AID 1186); conditions: hydroxyurea-induced phospho-Chk1 immunofluorescence imaging, higher = more signal
[15] = blockers of DNA damage checkpoint Chk1 activation – imaging, HeLa, hydroxyurea, phospho-Chk1 nuclear intensity, primary screen (AID 1187); conditions: hydroxyurea-induced phospho-Chk1 immunofluorescence imaging, higher = more signal

Sequence of Homeobox protein Hox-A13 (Mus musculus) (Q62424 whole entry, looked up): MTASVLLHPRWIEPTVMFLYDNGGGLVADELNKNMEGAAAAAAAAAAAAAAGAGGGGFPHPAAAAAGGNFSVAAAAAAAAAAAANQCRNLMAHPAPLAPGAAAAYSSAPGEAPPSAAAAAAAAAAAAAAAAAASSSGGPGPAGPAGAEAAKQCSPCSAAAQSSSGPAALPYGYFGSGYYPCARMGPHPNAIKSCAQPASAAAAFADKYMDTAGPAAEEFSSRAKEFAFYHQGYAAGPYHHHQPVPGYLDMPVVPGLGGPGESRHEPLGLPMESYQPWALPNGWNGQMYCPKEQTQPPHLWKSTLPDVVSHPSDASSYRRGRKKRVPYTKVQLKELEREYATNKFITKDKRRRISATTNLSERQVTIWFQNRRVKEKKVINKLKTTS
Sequence of Dihydroorotate dehydrogenase (quinone), mitochondrial (Plasmodium falciparum (isolate 3D7)) (Q08210 whole entry, looked up): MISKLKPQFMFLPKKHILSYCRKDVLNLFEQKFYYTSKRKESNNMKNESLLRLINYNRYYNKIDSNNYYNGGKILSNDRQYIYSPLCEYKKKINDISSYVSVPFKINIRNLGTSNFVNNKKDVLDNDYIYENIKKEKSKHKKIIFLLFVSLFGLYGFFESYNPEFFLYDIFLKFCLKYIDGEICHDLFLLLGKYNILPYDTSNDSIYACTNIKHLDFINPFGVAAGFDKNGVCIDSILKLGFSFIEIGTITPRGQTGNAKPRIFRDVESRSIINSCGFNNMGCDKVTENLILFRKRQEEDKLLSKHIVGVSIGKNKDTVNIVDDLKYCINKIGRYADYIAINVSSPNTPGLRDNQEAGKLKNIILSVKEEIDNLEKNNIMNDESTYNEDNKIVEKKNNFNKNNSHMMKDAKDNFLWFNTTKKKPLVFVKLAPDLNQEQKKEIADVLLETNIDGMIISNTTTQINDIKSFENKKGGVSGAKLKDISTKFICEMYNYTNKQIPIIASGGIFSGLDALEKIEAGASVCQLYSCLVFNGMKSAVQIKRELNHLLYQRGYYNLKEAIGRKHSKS
Sequence of E3 ubiquitin-protein ligase XIAP (Homo sapiens) (P98170 whole entry, looked up, the tested form may be a part): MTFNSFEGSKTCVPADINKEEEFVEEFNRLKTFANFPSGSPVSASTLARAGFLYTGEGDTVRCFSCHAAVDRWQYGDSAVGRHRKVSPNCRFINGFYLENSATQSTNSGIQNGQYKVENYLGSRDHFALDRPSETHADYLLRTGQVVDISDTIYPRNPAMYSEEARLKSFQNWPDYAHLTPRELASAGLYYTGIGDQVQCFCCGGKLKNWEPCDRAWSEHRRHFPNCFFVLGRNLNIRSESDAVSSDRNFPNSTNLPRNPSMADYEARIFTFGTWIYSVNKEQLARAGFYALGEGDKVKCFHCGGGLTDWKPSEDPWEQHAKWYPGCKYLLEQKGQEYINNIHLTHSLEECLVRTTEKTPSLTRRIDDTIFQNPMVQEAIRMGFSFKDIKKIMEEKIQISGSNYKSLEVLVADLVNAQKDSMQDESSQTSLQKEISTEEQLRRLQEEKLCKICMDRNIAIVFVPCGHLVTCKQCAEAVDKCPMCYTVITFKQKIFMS

Row | Structure (SMILES) | z-score [1] | z-score [2] | z-score [3] | composite z-score [4] | z-score [5] | z-score [6] | z-score [7] | z-score [8] | z-score [9] | composite z-score [10] | composite z-score [11] | composite z-score (XIP peptide (Xip251-270)) | z-score [12] | z-score [13] | z-score [14] | z-score [15]
1 | C=CC[C@@]1(C(=O)NCCN2CCOCC2)N=C(c2ccc(OCCCO)cc2)O[C@@H]1c1ccccc1N=[N+]=[N-] | -0.1 | -0.0089 (inactive) | -1.05 (inactive) | 1.61 (inactive) | 1.61 (inactive) | 2.17 (inactive) | 0.2 (inactive) | -0.0194 (inactive) | -0.614 | 0.107 | 2.32 (inactive) | -0.0559 | -2.21 | -6.17 (inactive) | 0.003 (inactive) | -0.0928 (inactive)
2 | O=C1C2C=CC(C(O)c3cc(C(F)(F)F)cc(C(F)(F)F)c3)N(n3cnnc3)C2C(=O)N1Cc1ccccc1 (stereo not given) | -0.064 | -1.01 (inactive) | -0.497 (inactive) | 0.861 (inactive) | 0.933 (inactive) | 1.09 (inactive) | 0.375 (inactive) | 0.589 (inactive) | -0.394 | 0.0945 | -0.0242 (inactive) | 0.662 | -1.06 | -2.95 (inactive) | 0.506 (inactive) | 0.135 (inactive)
3 | Cc1ccc([C@@H]2C[C@@H](Sc3ccccc3)[C@H](C(=O)O)CN2S(=O)(=O)c2ccc(C)cc2)cc1 | 0.391 | -1.58 (inactive) | -1.48 (inactive) | -0.351 (inactive) | 0.657 (inactive) | 0.455 (inactive) | -0.634 (inactive) | -0.518 (inactive) | -0.738 | 0.312 | 0.571 (inactive) | 0.8 | -0.706 | -7.26 (inactive) | 0.57 (inactive) | 0.498 (inactive)
4 | COc1cc(C(O)C2C=CC3C(=O)NC(=O)C3N2Nc2ccccn2)cc(OC)c1OC (stereo not given) | -0.927 | 0.979 (inactive) | -1.57 (inactive) | 1.14 (inactive) | 1.16 (inactive) | 0.228 (inactive) | -1.24 (inactive) | -0.397 (inactive) | -2.04 | -0.031 | -0.0962 (inactive) | 0.405 | 1.26 | -2.19 (inactive) | 0.209 (inactive) | 0.228 (inactive)
5 | COC(=O)[C@@]1(Cc2ccc(F)cc2)[C@H]2c3cc(C(=O)N4CCCC4)n(CCCNc4ncc(C(F)(F)F)cc4Cl)c3C[C@H]2CN1C(=O)c1ccccc1 | -0.461 | 2.05 (inactive) | -2.38 (inactive) | 0.308 (inactive) | 1.03 (inactive) | 1.65 (inactive) | -0.645 (inactive) | -0.681 (inactive) | -2.34 | 0.426 | 0.1 (inactive) | 0.716 | -1.41 | -4.2 (inactive) | 0.919 (inactive) | 0.259 (inactive)
6 | COC(=O)[C@@]1(Cc2ccccc2)[C@H]2c3cc(C(=O)N4CCCC4)n(Cc4ccc(S(C)(=O)=O)cc4)c3C[C@H]2CN1C(=O)c1ccccc1 | -0.837 | 0.912 (inactive) | -0.774 (inactive) | -0.467 (inactive) | 0.206 (inactive) | -0.33 (inactive) | -1.33 (inactive) | -0.195 (inactive) | -1.14 | -0.105 | 0.478 (inactive) | 0.215 | -1.5 | -4.67 (inactive) | 0.267 (inactive) | -0.364 (inactive)
7 | CO[C@H]1O[C@H](CO)[C@@H](OC(=O)Nc2ccccc2)[C@H](OC(=O)Nc2ccccc2)[C@@H]1OC(=O)Nc1ccccc1 | -0.72 | 0.56 (inactive) | -1.73 (inactive) | 0.202 (inactive) | -0.826 (inactive) | 1.22 (inactive) | 0.576 (inactive) | 0.667 (inactive) | -1.15 | 0.178 | 0.228 (inactive) | 0.642 | -1.43 | -6.12 (inactive) | 0.0303 (inactive) | 0.502 (inactive)
8 | O=C1C[C@@](C(=O)NCC(F)(F)F)(c2ccc([N+](=O)[O-])cc2)[C@@H](c2ccc(CO)cc2I)N1C1CCCCC1 | -0.0199 | -0.805 (inactive) | 0.233 (inactive) | -0.277 (inactive) | 0.609 (inactive) | 0.195 (inactive) | -0.218 (inactive) | -0.182 (inactive) | -0.589 | -0.0172 | 0.469 (inactive) | 0.778 | -1.26 | -4.99 (inactive) | -0.171 (inactive) | 0.187 (inactive)
9 | CC(C)=CCCC(C)=CC(O)C1C=CC2C(=O)N(C)C(=O)C2N1Nc1ccccc1 (stereo not given) | -1.34 | -4.94 (inactive) | -1.37 (inactive) | 0.0684 (inactive) | 1.51 (inactive) | 0.938 (inactive) | -0.261 (inactive) | 0.0052 (inactive) | -2.03 | 0.123 | 0.438 (inactive) | 0.624 | -0.49 | -3.34 (inactive) | -1.1 (inactive) | -1.34 (inactive)
10 | C=CCOC(=O)[C@@H]1[C@H]2C(=O)O[C@H](c3ccccc3)[C@H](c3ccccc3)N2[C@H](c2ccc(OCCOC(=O)[C@@H]3C[C@@H]4C(=O)NCC(=O)N4[C@@H]3c3ccc(O)cc3)cc2)[C@@]12C(=O)Nc1ccc(I)cc12 | 0.978 | 0.286 (inactive) | 1.11 (inactive) | -0.365 (inactive) | 0.118 (inactive) | 1.38 (inactive) | 0.202 (inactive) | -0.515 (inactive) | 1.3 | 0.164 | 0.549 (inactive) | 0.849 | -1.77 | -0.29 (inactive) | 0.273 (inactive) | 0.702 (inactive)
